The results in this text go back to PubChem BioAssay AID624465 (National Center for Advancing Translational Sciences (NCATS), 2012).

Molecules are shown by their SMILES. The whole screen tested about 360,000 compounds, of which about 300 (0.083%) were called active. The entries come from a sample that favours actives as a whole. Unmarked numbers belong to inactive results. No stated cut-off is given here; in the data, active means activation above about 40%; inconclusive means between about 15% and that limit; inactive means weaker than that.

In this assay the target is D(2) dopamine receptor (Homo sapiens) (UniProt P14416). Briefly: Beta-Arrestin HTS for Positive Allosteric Modulators of the Human D2 Dopamine Receptor: Agonists. As to conditions: DiscoveRx PathHunter D2 beta-arrestin, luminescence, 90 min; active compounds read high; 100% = 57 uM dopamine signal. The text has this: There is great interest in identifying small molecule ligands for G-protein coupled receptors (GPCRs) as nearly 50% of all FDA-approved drugs target these important receptor proteins. […] Amongst the dopamine receptors (DARs), the D2 is arguably one of the most validated drug targets in neurology and psychiatry. For instance, all receptor-based antiparkinsonian drugs primarily work via stimulating the D2 DAR, whereas all FDA-approved antipsychotic agents are antagonists of this receptor. The D2 DAR is also therapeutically targeted in other disorders such as restless legs syndrome, tardive dyskinesia, Tourette's syndrome, and hyperprolactinemia.
Chain of D(2) dopamine receptor (Homo sapiens) (P14416 whole entry, looked up): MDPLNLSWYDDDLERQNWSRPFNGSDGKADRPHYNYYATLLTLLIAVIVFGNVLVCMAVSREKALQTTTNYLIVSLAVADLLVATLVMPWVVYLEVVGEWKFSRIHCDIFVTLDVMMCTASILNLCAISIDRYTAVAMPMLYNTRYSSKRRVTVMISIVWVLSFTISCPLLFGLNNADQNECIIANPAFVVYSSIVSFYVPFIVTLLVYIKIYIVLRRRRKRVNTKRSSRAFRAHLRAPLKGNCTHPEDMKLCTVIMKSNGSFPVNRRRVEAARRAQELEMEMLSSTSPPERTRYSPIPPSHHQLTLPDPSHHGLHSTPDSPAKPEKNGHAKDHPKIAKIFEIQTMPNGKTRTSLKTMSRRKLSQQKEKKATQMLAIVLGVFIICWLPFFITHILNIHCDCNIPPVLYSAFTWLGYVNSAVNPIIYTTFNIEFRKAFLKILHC
To this end, a miniaturized qHTS screen was developed to be screened against the Molecular Libraries Small Molecule Repository (MLSMR). This assay seeks to identify agonists against the D2 DAR.
NIH Molecular Libraries Probe Production Network [MLPCN]
NIH Chemical Genomics Center [NCGC]
PI Name: David Sibley, National Institutes of Neurological Disorders and Stroke
DiscoveRx D2 cells were thawed from frozen stock and seeded at 2,100 cells/ 3 uL/well media (DiscoveRx Plating Reagent 2) with MultiDrop Combi dispenser (Thermo Scientific, Logan, UT) onto white tissue culture treated 1536-well Aurora plates (Brooks Automation, Chelmsford, MA) and allowed to attach overnight at 37 deg C, 5% CO2. Next, 23 nL/well of compound solutions in DMSO were added with a pintool transfer (Kalypsis, San Diego, CA). As the positive control, 1 uL/well dopamine (EC100, 57 uM final concentration) diluted in buffer (HBSS + 10 mM HEPES + SMB + 0.1% Tween-20) was dispensed to 1 column of each plate. The rest of the plate was dispensed with buffer only, 1 uL/well as well. The cells were stimulated by compounds or dopamine control for 90 minutes at 37 deg C, 5% CO2, after which 1.5 ul/well of DiscoveRx detection reagent was added with BioRAPTR FRD dispenser. The detection reagent was prepared by mixing of Galacton Star Substrate, Emerald II solution and PathHunter buffer (supplied by the assay kit) together at 1:5:19 proportion accordingly just prior to dispensing. The plates were incubated at ambient temperature for 1 hour and then the luminescent signal was read on ViewLux plate reader (PerkinElmer, Waltham, MA).
For `CCOc1ccc(CC(=O)NCCS(=O)(=O)N2CCN(c3ccccc3)CC2)cc1`, the activation is 0.195%.

Turning to `CCCC(=O)N1CCC1(C)C(=O)NS(=O)(=O)c1ccc(Cl)cc1` (configuration not stated), the activation was -2.87%. As to `COP1(=O)C[C@@H](O)[C@@H](O)[C@@H](COCc2ccccc2)O1` (some centres not stated), the activation was 0.955%.

Regarding `Cc1ccccc1-c1nc(CS(=O)(=O)CC(=O)N2CCc3ccccc3C2)c(C)o1`, the activation is -4.35%. As to `Cc1ccc(Sc2cc(N3CCOCC3)nc(-c3ccccc3)n2)cc1`, the activation was 2.6%. `CC1=CC=CN2C1=NC(=O)CC2(C)C(=O)N(CC(=O)NC1CCCC1)c1ccccc1C` (configuration not stated): the activation is 4.24%. On to `COc1cccc(C(NC(C)=O)c2nc(-c3ccccc3OC)cs2)c1` (configuration not stated), for which the activation was -6.01%. `COc1ccc(C(=O)NNC(=O)c2cnccn2)cc1[N+](=O)[O-]`: the activation is 4.81%. `COc1ccc([C@H]2C[C@@H](n3cc(COC(=O)c4ccccc4)nn3)[C@H](O)CN2C(=O)c2cccs2)cc1`: the activation was -3.3%. For the compound `O=C(Nc1ccc(Cl)c(Cl)c1)N1CC=C(c2ccccc2)CC1`, the activation was -2.15%. For the compound `COc1cc(NC(=O)C2CCN(c3cnccn3)CC2)cc(OC)c1`, the activation is -4.96%. As for `CCC(=O)c1c[nH]c(C(=O)NCC2CCCO2)c1` (configuration not stated), the activation is -0.182%. Take `CC(=O)NN=C(C)c1ccc(NC(=O)C2CC2)cc1`: the activation was -2.2%. `CCN1C(=O)C(=O)N(CC(=O)Nc2cc(C)ccc2C)C1=O`: the activation is -2.03%. The result for `CCCOc1cc(C)c(S(=O)(=O)n2nnc3ccccc32)cc1C` reads 2.16%; that for `COCCNc1nc(NCc2ccc(NC(C)=O)cc2)c2sccc2n1`, 67.7% (active); that for `CCn1cc(CNC(=O)c2cc([N+](=O)[O-])c(C)c([N+](=O)[O-])c2)cn1`, 1.34%. With `O=C(c1cccs1)N1CCN(Cc2ccc3c(c2)OCO3)CC1`, the activation is 46.9% (active). As to `Cc1ccc(Cl)cc1NC(=O)C1CCN(S(C)(=O)=O)CC1`, the activation is -3.51%. As for `CC1CCN(c2nc3c(c(=O)[nH]c(=O)n3C)n2CCCc2ccccc2)CC1`, the activation was 1.37%. Regarding `CCC(=O)OCc1c(C(F)(F)F)nn(C)c1Oc1cccc(C(F)(F)F)c1`, the activation was -2.87%. As to `CC(=O)Nc1ccc(CNc2nc(NCCN(C)C)nc3cc(-c4ccccc4)sc23)cc1`, the activation is -1.9%. For the compound `COc1cccc(-c2cnc3c(NC(C)=O)cc(-c4cc(F)ccc4OC)cn23)c1`, the activation was 2.15%. For the compound `COc1ccc(CCn2c(NCCCN3CCOCC3)nc3c2c(=O)[nH]c(=O)n3C)cc1`, the activation is 0.498%.

For the compound `O=C(OCC(=O)N1CCN(C(=O)c2ccco2)CC1)c1c(Cl)cccc1Cl`, the activation was -10.9%.

For `Nc1ncnc2c1ncn2[C@@H]1O[C@H](C(=O)N2CCCN(Cc3ccccc3F)CC2)[C@@H](O)[C@H]1O`, the activation is -3.13%.

Consider `Cc1cc(C)nc(N2C(=O)CC(Cc3ccccc3)C2=O)n1` (configuration not stated), for which the activation is -1.43%. Take `CCCCN1C(=O)C(CC(=O)NC(c2ccccc2)c2ccccc2)CC(C(=O)N2CCOCC2)=C1C` (configuration not stated): the activation was -7.35%. For the compound `Cc1nn(-c2ccccc2)c2c1c(C)c(CCC(=O)NCC1CCCO1)c(=O)n2C` (configuration not stated), the activation is -0.567%. The result for `O=C1/C(=C\c2ccc([N+](=O)[O-])cc2)CS(=O)(=O)C/C1=C/c1ccc([N+](=O)[O-])cc1` reads -8.23%.

Regarding `COc1ccc(-c2ccc3[nH]c4c(c3c2)CCN2C[C@H]3[C@H](C)ON(C)[C@H]3C[C@@H]42)cc1`, the activation was -8.14%.

In the case of `O=c1onc(-c2c(F)cccc2F)n1-c1ccccc1Cl`, the activation was 58.1% (active). The result for `CN1OC[C@@H]2CN(C(=O)c3cccnc3)[C@H](c3ccc(N4CCCCC4)cc3)C[C@@H]21` reads -5.55%; that for `Cc1nc(-c2ccc(F)cc2)c(CC(=O)N(C)CC(=O)Nc2c(C)cccc2C)s1`, 0.938%. Turning to `CCOC(=O)C(NS(=O)(=O)c1ccc(C)cc1)(C(F)(F)F)P(=O)(OCC(C)C)OCC(C)C` (configuration not stated), the activation is -3.61%. For the compound `COc1ccc(CC(=O)NC(C)c2ccc(Cl)c(Cl)c2)cc1S(=O)(=O)N1CCOCC1` (configuration not stated), the activation is -3.32%. In the case of `O=C(O)CCCC(=O)Nc1ccc(Oc2cccc(C(F)(F)F)c2)nc1` it was -2.77%.
